The source of these data is PubChem BioAssay (NCI).

Structures are written as SMILES. Where “and” joins values, the source holds several entries; their conditions need not be identical. Identical values can stand only once. About 83,000 compounds went through this panel and 20% of them were active in at least one assay; those are over-represented in the sample as a whole.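 Growth was measured after 48 h exposure to one concentration of compound in 96-well plates. Values under 10 count as active.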 Calls of active or inactive are those of the source.

The test system of this assay is MDA-MB-468 breast. Kind of assay: NCI-60 one-dose screen, 48 h (100 = growth as untreated, 0 = no growth, -100 = all killed). Conditions: 10 µM unless noted.
For `O=C(O)Cc1cccc(=O)c(O)c1C(=O)O`, the growth was 105% (inactive). Take `COc1cc(-c2nn(-c3ccc(C)cc3)cc2C(=O)O)ccc1O`: the growth was 121% (inactive). The result for `O=C(CCCCCCCCC(=O)Nc1cccc(C2=NCCN2)c1)Nc1cccc(C2=NCCN2)c1` reads 118% (inactive); that for `CCN(CC)c1ccc(/C=C/c2cc(C)c3ccccc3n2)cc1`, 1.02% (active). The result for `CC(=O)Nc1nc2c(c(N)c1C#N)C(c1cccc(Cl)c1)C1=C(CCCC1=O)N2c1sc2c(c1C#N)CCCC2` (stereo not given) reads 47.7% (inactive).

`CN(CCCNC(=O)Cc1ccc2ccc3cccc4ccc1c2c34)CCCNc1cc(-c2ccc3ccccc3c2)nc2ccccc12`: the growth was -78.4% (active). `COc1ccc(-c2nnc(SC/C(=N\O)c3ccccc3)o2)cc1`: the growth is 97% (inactive). With `COc1cc(C)c(Cl)cc1C1=NN(c2ccc(S(N)(=O)=O)cc2)C(/C=C/c2ccccc2)C1` (stereo not given), the growth is 41.2% (inactive). The result for `O=C1[C@H]2Cc3c([nH]c4ccccc34)[C@H](c3ccc(Br)cc3)N2C(=O)CN1C1CCN(CC2CCCCC2)CC1` reads 80.1% (inactive); that for `Cc1[nH]nc2ccc3nc(-c4ccc5[nH]ncc5c4)c4c(c3c12)CCCC4`, -6.72% (active); that for `O=C1/C(=N/O)CCc2ccccc21`, 109% (inactive). For `NC(=S)N/N=C(/C=C/c1cn(-c2ccccc2)nc1-c1ccc(Cl)cc1)c1cc2ccccc2oc1=O`, the growth is 52.2% (inactive). Turning to `CC1CC(C)/C(=N/NC(N)=O)C(C(O)CC2CCC(=O)NC2=O)C1` (stereo not given), the growth is 46.9% (inactive). As for `O=C(Cc1ccc(F)c(Cl)c1)Nc1cc(C2(C(F)(F)F)CC2)nn1Cc1ccccc1`, the growth is 23.9% (inactive). The figure for `O=C(Oc1ccc[nH]c1=O)c1cc([N+](=O)[O-])cc([N+](=O)[O-])c1` is 119% (inactive). The figure for `CC1(C)OC2C(COC(c3ccccc3)(c3ccccc3)c3ccccc3)OC(c3c[nH]c4c(N)ncnc34)C2O1` (stereo not given) is 30% (inactive). The figure for `CCCCOc1ccc(/C=N/NC(N)=S)cc1` is 66.5% (inactive); for `COc1ccc(/C(=C\c2cc(OC)c(OC)c(OC)c2)C(=O)Nc2nc3ccc(Cl)cc3s2)cc1` it is 96.4% (inactive). Regarding `CCOC(C)=N`, the growth is 117% (inactive). As to `CC(=O)Nc1cccc(-n2c(=O)n(C3CC3)c(=O)c3c(Nc4ccc(I)cc4F)n(C)c(=O)c(C)c32)c1`, the growth was 77.2% (inactive). As for `CC(C)[C@@H](C)/C=C/[C@@H](C)[C@H]1CCC2=C3C=CC4=CC(=O)CC[C@]4(C)[C@H]3CC[C@@]21C`, the growth was 97.3% (inactive). The result for `CCN(CC)CCC(CNc1c2ccc([N+](=O)[O-])cc2nc2cc(OC)c(OC)cc12)c1ccccc1` (stereo not given) reads -58% (active) and -86.9% (active). For the molecule `Cc1ccccc1NC(=O)Oc1ccc(Cl)cc1C(=O)c1ccccc1`, the growth was 88.2% (inactive). The result for `NC(N)=N/N=C/c1cccc(Br)c1` reads 87% (inactive); that for `CNC(=O)Nc1ccc(-c2nc(N3CCOCC3)nc3c2cnn3C2CCOCC2)cc1`, -34.4% (active). As to `CC(=O)OC/C=C(/C)C[P+](c1ccccc1)(c1ccccc1)c1ccccc1`, the growth is 1.61% (active). The figure for `Oc1ccc(CCC2CCCC(CCc3ccc(OCCF)cc3)N2)cc1` (stereo not given) is 110% (inactive). The result for `COc1ccc(/C=C2\COc3ccc(-c4ccccc4)cc3C2=O)cc1O` reads 14.6% (inactive); that for `CCN1C(=S)N(CC)C2C1NN=C1SC(c3ccccc3)=CC(=O)N12` (stereo not given), 92.6% (inactive); that for `C=CCc1c2c(c(OC)c3ccoc13)C(=O)/C(=C/c1ccccc1OC)O2`, -3.89% (active). The figure for `NS(=O)(=O)c1ccc(N2CC(c3nc4ccccc4[nH]3)CC2=O)cc1` (stereo not given) is 113% (inactive); for `C#CC(O)c1ccccc1` (stereo not given) it is 110% (inactive). For `Cc1ccc(Nc2cc(=S)nc(N)[nH]2)cc1C`, the growth is 84.8% (inactive). The result for `C=C[C@@H]1C[C@H](O)Cc2ccccc2N1` reads 123% (inactive); that for `CN1CCN(C(=S)S)CC1`, 119% (inactive); that for `COC1=CC(c2ccc[nH]2)=N/C1=C\c1[nH]c(C)c(CC(=O)OCc2ccccc2)c1C`, -24.6% (active). The figure for `CC(=O)c1c(OCC#N)ccc2c(C)cc(=O)oc12` is 93.2% (inactive); for `Cc1ccc(N(CSc2ccc(Cl)cc2)CSc2ccc(Cl)cc2)cc1` it is 91.5% (inactive).

With `OC(COc1ccccc1Cl)COc1ccccc1Cl`, the growth is 102% (inactive). The result for `COC(=O)c1ccc2[nH]c(O)c(C(=Nc3ccc(N(C)C(=O)CN4CCN(C)CC4)cc3)c3ccc4c(c3)OCO4)c2c1` reads 38.3% (inactive).
